# Compound activity as filed in PubChem BioAssay.
# ssDAF12 agonist = activators of S. stercoralis DAF-12 nuclear receptor; HEK293 ssDAF-12/GRIP1 lit1-tk-luc reporter, luminescence; % of 3 µM dafachronic acid response; 1% of 370,000 active; activation, % at 6.8 µM; AID 652126;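 active means activation above the mean over all tested compounds plus 3 SD, cut at about 0.9% in these data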;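 further: 0% = DMSO-only wells and 100% = 3 µM delta7-dafachronic acid wells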
# hgDAF12 agonist = hgDAF-12 agonism, primary luciferase screen; 1.8% of 370,000 active; HEK293 GAL4-hgDAF12 UAS-luciferase reporter, agonist luminescence; normalized to butyrate control; activation, % at 6.8 µM; AID 687014;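 active means activation above a cutoff set at the mean of all screened compounds plus 3 SD, cut at about 10% in these data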;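 further: 0% = DMSO wells and 100% = sodium butyrate wells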
# DAX1 inh-1 = NR0B1 (DAX1) inhibition; HEK293 Gal4-DAX1 luciferase reporter, luminescence; 0.99% of 340,000 active; P51843; inhibition, % at 6.75 µM;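 active means inhibition above the mean over all tested compounds plus 3 SD, cut at about 4.2% in these data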;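 further: 0% = DAX1-transfected cells with DMSO and 100% = empty-vector control cells with DMSO; inhibition shows as a rise in luminescence from relieved DAX1 repression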
# Target sequence (P51843 207-470 limits assumed): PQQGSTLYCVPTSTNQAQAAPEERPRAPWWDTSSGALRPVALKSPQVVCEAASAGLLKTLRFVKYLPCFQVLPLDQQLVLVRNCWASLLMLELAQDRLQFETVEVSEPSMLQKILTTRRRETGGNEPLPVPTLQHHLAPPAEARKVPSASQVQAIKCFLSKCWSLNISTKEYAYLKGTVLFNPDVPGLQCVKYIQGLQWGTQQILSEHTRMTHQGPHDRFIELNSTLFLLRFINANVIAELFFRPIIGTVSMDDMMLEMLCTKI
# DAX1 inh-2 = DAX1 (NR0B1) inhibition, primary screen | HEK293T StAR-luciferase reporter, SF-1/DAX-1 repression relief | inhibition, % at 6.8 µM | 1.1% of 370,000 active | AID 652010;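 active means inhibition above the mean over all tested compounds plus 3 SD, cut at about 3.6% in these data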;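 further: 0% = DAX-1 cells with DMSO and 100% = cells lacking DAX-1 with DMSO; higher inhibition means more luminescence from relief of DAX-1 repression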
# hcDAF-12 act = activators of H. contortus DAF-12 nuclear receptor; HEK293 hcDAF-12 lit1-tk-luc reporter, luminescence; 0% DMSO, 100% Δ7-dafachronic acid; activation, % at 6.8 µM; 1.4% of 370,000 active;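 active means activation above the mean of all tested compounds plus 3 SD, cut at about 5.5% in these data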;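 further: 100% = response to 3 µM Δ7-dafachronic acid high control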
# Starred values were filed as active, the others as inactive; . = not tested or not shown. Most compounds without a hit are left out; they make up all but 4.1% or so of the library.
SMILES,ssDAF12 agonist,hgDAF12 agonist,DAX1 inh-1,DAX1 inh-2,hcDAF-12 act
CCCCNC(=O)C1CCCN1C(=O)Nc1ccc2c(c1)OCO2 (stereo unspecified),-1,8,.,2,2
C[C@H](NC(=O)c1cc2cc(Cl)ccc2n1C)C(=O)N1CCC(C(=O)O)CC1,-1,-4,1,0,-1
CSCc1ccc(C(=O)N2CCCC(Nc3ccc4c(c3)OCCO4)C2)o1 (stereo unspecified),-1,2,0,0,1
Cc1ccc(NC(=O)OC[C@@H]2CSCCS(=O)(=O)N2)cc1,0,2,.,2,2
O=C(O)CSCC(=O)Nc1ccccn1,-1,0,5.4*,1,-2
COC(=O)c1[nH]c2ccc(F)cc2c1NS(=O)(=O)c1ccc(OC)cc1OC,1.1*,3,0,0,2
CCOC(=O)c1c(NC(=O)CN2CCN(c3ccc(Cl)cc3)CC2)sc(C)c1C,-1,2,0,-1,0
CCOC(=O)C1CCCN(C(=O)/C=C/c2ccccc2)CC1 (stereo unspecified),-1,3,.,-1,1
Nc1cc(N)nc(SCc2cc([N+](=O)[O-])cc3c2OCOC3)n1,-2,-5,0,0,-3
COc1ccc(CCNC(=O)Cc2nn(C)c(=O)c3ccccc23)cc1OC,-1,-2,-1,0,-2
O=C(Nc1nc2ccc(F)cc2s1)Oc1ccccc1,0,2,0,0,6.5*
COc1ccc(Cn2ccc3ccc(-c4ccc5ccn(C(=O)C6CC6)c5c4)cc32)cc1,0,8,.,0,2
CCCCN(CCCC)Cc1ccc(C(=O)NNC(=O)Nc2ccc(F)cc2)o1,-2,2,0,0,2
COc1ccc(CC2(CO)CCN(Cc3cnn(-c4ccccc4OC)c3)CC2)cc1,-2,-4,5.8*,0,-3
Cc1ccc2nc(SCC(=O)c3ccc(O)cc3O)[nH]c2c1,0,11*,3,2,5
CCOc1ccc2nc(N3CCC(C(=O)NCCCN4CCOCC4)CC3)sc2c1,-1,12*,2,0,2
COC(=O)[C@]12C[C@H](CC(=O)N3CCSCC3)C(=O)N(CCc3ccc(OC)c(OC)c3)C1=C[C@H](C1CCCC1)O[C@@H]2C,-2,1,.,-2,-2
Nc1c(C(=O)Nc2cccc(C(=O)O)c2)sc2nc3c(cc12)CCCC3,-1,11*,-4,3,3
COC(=O)c1ccc2nc(-c3ccco3)c(Cc3ccccc3OC)n2c1,1.3*,6,.,-2,2
Cc1ccc(NC2c3ccccc3C(=O)N2c2cccnc2)cc1 (stereo unspecified),-2,-4,5.5*,0,0
C=CCOc1cccc(/C=N/NC(=O)CN(c2cc(Cl)ccc2OC)S(=O)(=O)c2ccc(C)c([N+](=O)[O-])c2)c1,1.0*,0,1,0,1
COc1ccc(C(=O)/C=C/Nc2cccc(C)n2)cc1OC,0,11*,2,2,1
C/C(=N\N=c1/scc(C)n1Cc1ccco1)c1cccc([N+](=O)[O-])c1,-1,3,-1,0,0
Cc1ccc(NS(=O)(=O)c2ccc(Br)s2)nc1,1.3*,-3,2,0,-1
O=c1[nH]c2ccccc2c(O)c1Cc1ccccc1,-1,-2,4.7*,-1,-2
SMILES,ssDAF12 agonist,hgDAF12 agonist,DAX1 inh-1,DAX1 inh-2,hcDAF-12 act
COC(CNC(=O)[C@H](Cc1c[nH]c2ccccc12)NC1(C(=O)NC(c2ccccc2)c2ccccc2)CCCCC1)OC,-2,-2,.,.,-1
CC1CCCN(c2cccc3c2S(=O)(=O)N(Cc2cccc(F)c2)[C@@H](C)[C@H](c2ccccc2)O3)C1 (stereo partly specified),-1,6,.,1,0
Cc1nc2ccc(Br)cc2c2c1CC(CBr)O2 (stereo unspecified),0,-1,-1,0,1
O=C(NC(=S)NCc1cccnc1)c1ccccc1F,-1,0,4,0,-2
O=C(NC1CCCCC1)C(c1ccc(F)cc1)N(C(=O)c1csnn1)C1CCCC1 (stereo unspecified),-1,0,1,0,-1
C[C@@H]1[C@@H](c2ccccc2)c2cc3ccccc3nc2C(=O)C[C@@H]1C(=O)N1CCCC1,-1,1,.,0,-1
CCCC(=O)OC12CCCN(C1)/C(=C/c1ccc(OC)cc1)C2 (stereo unspecified),0,-3,.,2,0
CCOc1ccc2nc(Cl)c(C3CC(c4ccco4)=NN3S(=O)(=O)c3ccccc3)cc2c1 (stereo unspecified),1.4*,2,-1,0,-1
O=C(c1cccc(Cl)c1)N1CCCC(C(=O)N2CCN(c3ccccc3)CC2)C1 (stereo unspecified),-1,-2,1,-3,-1
O=C(c1ccccc1)c1ccc2ccccc2c1,-1,3,5.3*,-1,0
Cc1ccc2nc(SCC(=O)Nc3ccc4[nH]c(=O)[nH]c4c3)[nH]c2c1,1.0*,2,0,3,3
O=C(CN1C(=O)NC2(CCCCC2)C1=O)NCc1ccc2c(c1)OCO2,-2,1,7.2*,-1,-1
COc1ccc(C(=O)Nc2ccc3[nH]ccc3c2)cc1,2.5*,16*,-7,3,9.5*
CN(C(=O)C1CCC(=O)N(Cc2ccccc2F)C1)C1CCOCC1 (stereo unspecified),-1,0,0,1,0
COc1ccc(CC(=O)Nc2ccc(-c3cn4ccccc4n3)cc2)cc1,-1,3,-1,0,-2
COc1ncnc2c1ncn2CCCN1CCN(Cc2cccc3ccccc23)CC1,-1,-3,1,-1,-2
N#CC1(NC(=O)CSc2nc3ccccc3s2)CCCCC1,0,1,0,1,-1
O=C(CN1CCOCC1)NNC(=S)Nc1ccccc1,-2,0,6.1*,0,-1
Cc1nc(NC(=O)c2cccc(Cl)c2)sc1C(=O)N1CCCCC1,-1,11*,0,2,0
CC(C)c1ccc(CN(C(=O)c2cc3ccccc3oc2=O)C2CCS(=O)(=O)C2)cc1 (stereo unspecified),-1,1,0,0,0
CC1(c2ccccc2Cl)NC(=O)N(CC(=O)NCc2ccco2)C1=O (stereo unspecified),-1,-2,0,0,-1
Cc1ccc(-c2nc3cccnc3s2)cc1NS(=O)(=O)c1cccs1,0,5,3,1,6.1*
CC(C)[C@@H]1Cc2[nH]n(C)c(=O)c2[C@H](c2ccc(F)cc2)O1,0,-3,.,4.1*,3
O=C(O)c1ccc2c(c1)N(Cc1ccc(F)cc1)C(=O)c1ccccc1S2,-2,-2,5.0*,1,-2
Cc1ccc(-c2nnc(NC(=O)COc3ccc(F)cc3Cl)o2)cc1C,-1,2,.,.,-1
